From PubChem BioAssay
12-LOX inh – blocks human arachidonate 12S-lipoxygenase | actives 1.1% (n = 580,000) | Potency, µM (series often up to 108 µM), inactives show at the highest dose activity change, negative = inhibition, hits mostly inhibitors | purified 12hLO, xylenol orange hydroperoxide absorbance | P18054
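Purified human 12hLO at 150 nM in 25 mM Hepes, 0.01% Triton X-100, pH 7.0, preincubated 15 min at room temperature with compound. Reaction started with 40 uM arachidonic acid, 30 min at room temperature. Hydroperoxide measured by Fe-xylenol orange, 573/405 nm absorbance ratio.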
DT40 TDP1 no CPT – qHTS for Inhibitors of human tyrosyl-DNA phosphodiesterase 1 (TDP1): qHTS in cells in absence of CPT; AID 686978, 2013; DT40 Tdp1-/- hTDP1 cells, no CPT, ATP luminescence, 48 h; Potency, µM (highest dose often 46.2 µM), without a hit: at the highest dose activity change, negative = growth inhibition, most hits filed as inhibitors; actives 15% (n = 420,000); note: nearly all actives have a fitted effect of over 55% in size
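Chicken DT40 Tdp1-/- cells stably complemented with human TDP1 were seeded at 400 cells/well with DMSO in place of 20 nM camptothecin. After compound pinning, cells grew at least 48 hr at 37 °C; viability read by CellTiter-Glo luminescence.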
DT40 TDP1 CPT – DT40-hTDP1 cell growth loss with CPT; chicken DT40 Tdp1-/-;hTDP1 cells + 20 nM CPT, ATP luminescence, 48 h; Potency, µM (highest dose often 46.2 µM), inactives show at the top dose activity change, negative = growth inhibition, usual class: inhibitors; actives 12% (n = 420,000); note: nearly all actives have a fitted effect of over 55% in size
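Chicken DT40 Tdp1-/- cells stably complemented with human TDP1 were seeded at 400 cells/well in medium containing 20 nM camptothecin, exposed to pin-transferred compounds, and grown at 37 °C for at least 48 hr. Viability was read as ATP luminescence.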
Gal4-VP16 FLuc – counter-screen for ROR gamma inhibitors: Gal4-VP16 reporter; Drosophila S2 Gal4-VP16 UAS-luciferase, luminescence, 20 h; Potency, µM (titrated, usually from 53.6 µM), for inactives: top-dose activity, negative = inhibition, actives largely listed as inhibitors; actives 3.5% (n = 310,000);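 note: Gal4-VP16 expression switched on by copper sulfate through the metallothionein promoter; nearly all actives have a fitted effect of over 50% in size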
RORg inh – ROR gamma (mouse) transcription inhibition; P51450; Drosophila S2 Gal4-RORgamma UAS-luciferase reporter, 20 h; Potency, µM (titrated, usually from 53.6 µM), for the others: top-dose activity change, negative = inhibition, actives largely listed as inhibitors; actives 5.4% (n = 310,000); note: nearly all actives have a fitted effect of over 60% in size
Target sequence (P51450 whole entry, looked up, the tested form may be a part): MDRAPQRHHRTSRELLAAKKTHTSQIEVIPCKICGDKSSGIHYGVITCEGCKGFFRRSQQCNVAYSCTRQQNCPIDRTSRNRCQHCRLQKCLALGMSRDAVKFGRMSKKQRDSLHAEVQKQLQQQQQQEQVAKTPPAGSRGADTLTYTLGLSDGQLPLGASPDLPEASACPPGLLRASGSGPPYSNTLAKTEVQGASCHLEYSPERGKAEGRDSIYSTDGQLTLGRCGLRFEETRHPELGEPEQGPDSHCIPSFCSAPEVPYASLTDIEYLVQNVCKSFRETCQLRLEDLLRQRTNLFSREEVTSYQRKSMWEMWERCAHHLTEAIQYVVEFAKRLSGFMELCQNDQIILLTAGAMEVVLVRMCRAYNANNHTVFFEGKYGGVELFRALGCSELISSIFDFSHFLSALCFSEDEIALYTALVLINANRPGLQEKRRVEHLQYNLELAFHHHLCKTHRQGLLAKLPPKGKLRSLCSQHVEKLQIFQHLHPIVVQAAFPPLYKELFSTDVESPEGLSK
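Luminescence from a UAS-regulated Photinus luciferase reporter in stably transfected Drosophila Schneider cells is measured; decreased signal marks ROR gamma inhibition. Fusion expression is induced by 700 uM copper sulfate for 20 hr.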
ELG1 repair inh – inhibitors of ELG1-dependent DNA repair in HEK293T cells; HEK293T ELG1-luciferase reporter, luminescence, 16 h; DNA damage induced by 5-fluorouridine; Potency, µM (doses to about 46.1 µM), for the others: top-dose activity change, negative = inhibition, hits mostly inhibitors; actives 2.3% (n = 330,000); note: nearly all actives have a fitted effect of over 55% in size
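Reporter activity after DNA damage by 5-fluorouridine is monitored. Compound-treated cells incubate 16 hr at 37 °C, then ONE-Glo is added for 30 min before luminescence reading.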
Active calls of the source: *; ? = inconclusive; / = no result shown; [ ] = another dose, or the depositor's remark. In the library only some 15% were active in any assay of this set; here they are far more common. Calls come from the whole dose curve; as a rule, active = well fitted curve in the direction sought with a large enough effect; inconclusive = small, poorly fitted or top-dose-only effect, or another doubt; inactive = no such curve, though single readings can be large; an effect the other way counts as inactive or inconclusive. % is set by controls: 0 for no effect and ±100 for the full control effect; potency is the fitted concentration of half-maximal effect.

SMILES | 12-LOX inh | DT40 TDP1 no CPT | DT40 TDP1 CPT | Gal4-VP16 FLuc | RORg inh | ELG1 repair inh
O=C(/C=C/c1ccccc1)c1ccccn1 | 0.0% | 16.4µM* | 23.1µM* | ? | -35.6% | ?
Cc1cccc(C)c1NC(=O)Cn1cccc1-c1nc(-c2ccc(F)cc2)no1 | 33.3% | / | / | / | / | /
CCC(c1nnc(SCc2nc3ccccc3s2)n1Cc1ccccc1)N(C)C (stereo not given) | ? | ? | -25.7% | 11.1% | 21.2% | ?
COC(=O)/C(=C/c1c[nH]c2ccccc12)NC(C)=O | -10.1% | 7.2% | 0.6% | -1.7% | 7.7% | 7.7%
c1ccc(Cn2nc(Cn3cncn3)nc2C2CCCCn3nnnc32)cc1 (stereo not given) | -8.6% | / | / | / | / | /
CNC1CCC(c2ccc(Cl)c(Cl)c2)c2ccccc21 (stereo not given) | / | 18.4µM* | 14.6µM* | / | / | /
C=CCn1c(SCC(=O)Nc2cccc3ccccc23)nnc1-c1cnccn1 | -19.7% | -9.0% | 2.4% | -2.1% | -8.4% | ?
COc1ccc(CCC(=O)NNC(=S)NCc2ccc(F)cc2)cc1 | 404.5% | ? | -29.7% | -18.7% | 7.94µM* | -14.9%
CCc1ccc(CNC(=O)c2c(C)oc3ncn(CC(C)C)c(=O)c23)cc1 | ? | 16.4µM* | ? | / | / | /
COc1cc(C(=O)N2CCCN(c3nc4cc(C)ccc4cc3C#N)CC2)cc(OC)c1OC | -16.7% | ? | 20.6µM* | -2.8% | 6.7% | ?
CCc1ccc2c(CN3CCC4(CC3)OCCO4)cc(=O)oc2c1 | 8.9% | / | / | / | / | /
Cc1ccccc1OCC(=O)N(Cc1ccco1)c1c(N)n(Cc2ccccc2)c(=O)[nH]c1=O | 2.8% | -12.6% | -17.8% | / | / | 19.9%
O=C(O)CCCC(=O)OCCCc1ccccc1 | 15.0% | / | / | / | / | /
CCCCn1nc2cc(C(=O)NCC34CC5CC(CC(C5)C3)C4)ccc2c1OCC | ? | 16.4µM* | ? | -19.7% | 4.8% | ?
Cc1ccc(NC(=O)c2nn(Cc3ccccc3)c(=O)c3ccccc23)c(Cl)c1 | 1.9% | / | / | / | / | /
COc1ccc(-c2[nH]c(-c3ccc(F)cc3)nc2SCC(=O)Nc2ccc(OC)c(OC)c2)cc1 | -14.4% | ? | 16.4µM* | / | / | /
O=C(CSc1nc2ccccc2c(=O)n1-c1ccc(F)cc1)Nc1cc(S(=O)(=O)N2CCOCC2)ccc1Cl | 6.6% | ? | ? | 16.9% | 20.6% | ?
O=C(NC(=S)NCc1nc2ccccc2[nH]1)c1ccccc1F | -0.4% | 16.4µM* | 23.1µM* | 1.5% | -31.7% | ?
COc1ccc(CCCNC(=O)C2CCC(=O)N(CCc3cccc(F)c3)C2)cc1 (stereo not given) | 2.4% | ? | 23.1µM* | -1.1% | 16.4% | 2.3%
Cc1ccc2c(c1)[nH]c1c(=O)n(CCC3=CCCCC3)cnc12 | / | / | / | -9.7% | 41.3% | 23.1%
N#CC1=C(S)N=C(N)C(c2nc(-c3ccccc3)cs2)C12CCCCC2 (stereo not given) | 225.4% | 3.5% | -13.2% | ? | 10µM* | ?
CC(=O)Nc1ccccc1OCC(=O)NC(C)c1ccc(F)cc1 (stereo not given) | -3.0% | ? | 13µM* | 2.3% | 21.3% | -2.9%
O=C1c2c(-c3ccc(Br)cc3)noc2CCN1Cc1cn(Cc2ccccc2)nn1 | 4.1% | 18.4µM* | ? | / | / | /
Cc1cc(Br)cc(/C=N/NC(=O)c2ccc3c(c2)OCO3)c1O | -9.5% | 23.1µM* | 18.4µM* | 3.55µM* | 2.51µM* | ?
Cn1c(=O)[nH]c(=O)c2c1nc(N1CCCCC1)n2CCSc1nc2ccccc2o1 | -5.4% | -15.1% | -12.6% | -7.7% | -3.3% | 11.3%
SMILES | 12-LOX inh | DT40 TDP1 no CPT | DT40 TDP1 CPT | Gal4-VP16 FLuc | RORg inh | ELG1 repair inh
Cn1c([C@H]2CCN(S(=O)(=O)c3cccc4cccnc34)C2)nc2ccccc21 | 7.9%[176 µM] | / | / | / | / | /
Cc1ccc2c(COC(=O)c3ccc(C)s3)cc(=O)oc2c1 | 1.9% | / | / | / | / | /
C/C(=N\NC(=O)c1cccc(Br)c1)c1cccs1 | 61.6% | / | / | / | / | /
COC(=O)[C@H](Cc1ccccc1)NCCCn1cnc(C(=O)Nc2ccc(C)c(C)c2)n1 | -1.0% | 18.4µM* | ? | / | / | /
Cc1ccc(CNC(=O)C2CC(c3ccc(C(F)(F)F)cc3)=NO2)o1 (stereo not given) | -7.9% | 7.31µM* | 11.6µM* | -4.8% | 1.8% | 2.6%
COc1ccc(S(=O)(=O)N2CCN(CC(=O)c3ccc(O)c(O)c3)CC2)cc1 | ? | ? | ? | 13.4% | -19.9% | 6.2%
Fc1c(F)c(C(F)(F)F)c(F)c(F)c1N/N=C/c1ccc(Cl)cc1Cl | 3.5% | / | / | / | / | /
O=C(Cn1c(=O)oc2ccccc21)Nc1ccccc1Cl | ? | ? | -1.5% | 1.6% | -11.6%[1.91 µM] | -3.1%
CN(Cc1ccccc1F)C(=O)COC(=O)CCN=C1NS(=O)(=O)c2ccccc21 | -1.5% | / | / | / | / | /
CC(C)C(CNC(=O)c1n[nH]c(=O)c2ccccc12)N(C)C (stereo not given) | -1.7% | / | / | / | / | /
COc1ccc(C2Nc3ccccc3C(=O)N2Cc2ccco2)cc1COc1ccc([N+](=O)[O-])cc1 (stereo not given) | ? | 23.1µM* | ? | -4.9% | 44.5% | ?
COc1cc(CNCCSc2nnnn2C)cc(Br)c1OCc1ccc(F)cc1 | 1.2% | 25.9µM* | ? | ? | 1.5% | -20.6%
CC(C)c1nn2c(=O)cc(COC(=O)c3ccccc3NC(=O)c3cccs3)nc2s1 | -17.4% | 7.31µM* | 7.31µM* | / | / | /
CC(=O)N1CCN(CC(=O)Nc2sc3c(c2C(N)=O)CCC3)CC1 | 9.2% | / | / | / | / | /
Cn1c(O)c(C2=c3ccccc3=NC2=O)sc1=Nc1ccc(Cl)cc1 | ? | ? | 23.1µM* | -0.2% | ? | -19.9%
Clc1ccc(-c2onc3cc(-c4ccccc4)ccc23)cc1 | -48.2% | / | / | / | / | /
NC(Cc1ccc(C(F)(F)F)cc1)c1csc(NC(=O)Nc2ccccc2Oc2ccccc2)n1 (stereo not given) | ? | 18.4µM* | ? | / | / | /
O=C(Nc1ccc(Cl)cc1)c1cc(S(=O)(=O)N2CCCCC2)ccc1N1CCOCC1 | ? | ? | -29.4% | / | / | /
COc1ccc(CCn2c(SCC(=O)Nc3cc(C)on3)nc3ccsc3c2=O)cc1OC | -19.4% | ? | ? | -9.4% | 1.9% | 10.3µM*
Cc1ccc(C(=O)N(Cc2cccs2)c2ccccn2)cc1 | -12.0% | / | / | / | / | /
C=CCn1c(C)cc(C(=O)CSc2nc3ccccc3c(=O)[nH]2)c1C | ? | 20.6µM* | 16.4µM* | ? | -15.8% | ?
